# According to PubChem BioAssay (NCATS):
# Calls of active or inactive are those of the source. The call rests on the fitted dose curve.
# Tests used:
# Experiment in all cases: Confirmatory Screen for Target Class Profiling of Small Molecule Inhibitors of Methyltransferases (AID 1745852); on activity change, negative = inhibition: on the % scale 0 is the no-effect control and ±100 the full control effect
# [1] = biological target: Catechol O-methyltransferase (Homo sapiens) (UniProt P21964); settings: MTase-Glo luminescence, SAH detection, recombinant enzyme; measured here: COMT max response; stronger effect = lower value
# Chain of Catechol O-methyltransferase (Homo sapiens) (P21964 whole entry, looked up): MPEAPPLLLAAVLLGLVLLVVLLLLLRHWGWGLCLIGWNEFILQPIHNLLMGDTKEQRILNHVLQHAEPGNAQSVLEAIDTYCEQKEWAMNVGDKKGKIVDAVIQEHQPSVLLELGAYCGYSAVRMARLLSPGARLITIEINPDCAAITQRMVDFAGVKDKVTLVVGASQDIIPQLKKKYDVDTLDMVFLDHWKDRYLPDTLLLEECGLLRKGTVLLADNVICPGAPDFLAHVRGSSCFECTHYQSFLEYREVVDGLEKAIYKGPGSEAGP
# [2] = biological target: Guanidinoacetate N-methyltransferase (Homo sapiens) (UniProt Q14353); settings: MTase-Glo luminescence, SAH detection, recombinant enzyme; activity change, negative = inhibition: at 57.3 µM (top of the series) unless noted; series mostly up to 57.3 µM
# [3] = biological target: Nicotinamide N-methyltransferase (Homo sapiens) (UniProt P40261); settings: MTase-Glo luminescence, SAH detection, recombinant enzyme; measured here: NNMT max response; stronger effect = lower value
# Chain of Nicotinamide N-methyltransferase (Homo sapiens) (P40261 whole entry, looked up): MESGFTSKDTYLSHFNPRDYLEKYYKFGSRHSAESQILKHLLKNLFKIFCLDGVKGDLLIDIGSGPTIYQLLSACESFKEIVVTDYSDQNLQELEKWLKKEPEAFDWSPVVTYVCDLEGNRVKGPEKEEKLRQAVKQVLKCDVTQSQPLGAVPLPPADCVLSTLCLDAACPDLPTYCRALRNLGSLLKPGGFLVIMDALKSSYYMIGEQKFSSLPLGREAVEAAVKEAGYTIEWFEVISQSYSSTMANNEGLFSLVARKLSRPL
# [4] = biological target: Phenylethanolamine N-methyltransferase (Homo sapiens) (UniProt P11086); settings: MTase-Glo luminescence, SAH detection, recombinant enzyme; measured here: PNMT max response; stronger effect = lower value
# Chain of Phenylethanolamine N-methyltransferase (Homo sapiens) (P11086 whole entry, looked up): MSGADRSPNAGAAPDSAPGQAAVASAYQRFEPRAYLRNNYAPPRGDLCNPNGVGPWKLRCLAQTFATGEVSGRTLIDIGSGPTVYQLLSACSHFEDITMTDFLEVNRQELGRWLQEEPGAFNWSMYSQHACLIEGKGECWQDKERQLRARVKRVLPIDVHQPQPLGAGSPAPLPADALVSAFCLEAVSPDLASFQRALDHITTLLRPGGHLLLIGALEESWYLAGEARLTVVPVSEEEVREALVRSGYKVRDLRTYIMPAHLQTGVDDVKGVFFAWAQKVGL
# Potency means the concentration at half of the fitted maximal effect.
Compound,activity [1] [%],"activity change, negative = inhibition [2]",activity [3] [%],activity [4] [%],Potency [2]
COCCCN1C(=O)c2cc3c(OC)ccc(OC)c3n2CC1(C)C(=O)NC1CCCCC1 (centres undefined),-9.18,-5.66%,-20.2,-10,–
CCNc1ncc(CN2CCN(c3ccncc3)CC2)cn1,4.09,1.98%,-0.695,1.91,–
Cc1cc2c(cc3n2CC(C)(C(=O)NC2CCCCCCC2)N(Cc2ccco2)C3=O)o1 (centres undefined),-1.76,0%,-37.5,-6.55,–
CCCC1=Nc2cc(C(=O)NCCCN3CCCCC3CC)ccc2Sc2ccc(C)cc21 (centres undefined),-2.37,6.53%,-7.02,1.37,–
Cc1ccc(Cn2c(=O)c3ccccc3n3c(CCC(=O)NCCCN4CCC(C)CC4)nnc23)cc1,0,0%,-6.98,0,–
COc1ccc(CN2C(=O)c3cc4ccccc4n3CC2(C)C(=O)NCc2ccccc2)cc1OC (centres undefined),4.11,0%,-57.8,1.95,–
CC(C)Cn1c(=O)c2ccccc2n2c(=O)n(CC(=O)c3cccc(Cl)c3)nc12,-9.22,-5.46%,-38.9,-8.68,–
CC(CNC(=O)CCc1nnc2n(Cc3ccc(F)cc3)c(=O)c3ccccc3n12)c1ccccc1 (centres undefined),-6.68,-2.31%,-44.2,-0.739,–
O=C(NCc1ccc2c(c1)OCO2)c1sc(=S)n2c1[nH]c(=O)c1cc(Cl)ccc12,-44.1,–,-69.1,-48.4,30.4 µM (active)
COc1ccccc1CNC(=O)C1(C)Cn2c(cc3ccccc32)C(=O)N1Cc1ccc(OC)c(OC)c1 (centres undefined),0,0%,-60.4,-1.32,–
COc1ccc(N2CCN(C(=O)c3cc(NC(C)=O)cc4nc(C)ccc34)CC2)cc1,1.89,4.56%,4.7,7.32,–
N#Cc1ccccc1-c1cc2c(ccn2Cc2ccncc2)c(N2CCOCC2)n1,-6.69,-0.304% [at 85.7 µM],-6.24,-4.65,–
COc1ccc2[nH]c(CNc3cc(C4CC(N)C4)nc(C)n3)cc2c1 (centres undefined),-1.03,1.53%,-9.73,3.97,–
O=C(NCc1ccccc1)c1ccc2c(=O)nc3c(-c4ccccc4F)n[nH]n3c2c1,-13.3,–,-8.4,-13.5,0.121 µM (active)
CN1CCN(C)c2cnc(-c3cnn(Cc4ccccc4)c3)cc2C1,6.86,5.27% [at 85.7 µM],6.62,8.78,–
COCc1cc(NCCCNc2cccnc2)ncn1,-19.2,-12.2%,-14.1,-21,–
O=C(CCc1nnc2n(Cc3ccc(F)cc3)c(=O)c3ccccc3n12)N1CCC(N2CCCCC2)CC1,3.84,0%,-4.81,0,–
O=C(CC1CCCC1)N1CCC(Nc2cccnc2)C1 (centres undefined),-11,-10.5%,-14.6,-7.86,–

Compound,activity [1] [%],"activity change, negative = inhibition [2]",activity [3] [%],activity [4] [%],Potency [2]
Cn1c(=O)n(C)c2cc(S(=O)(=O)N3CCN(C4CCCCC4)CC3)c(Cl)cc21,-1.77,2.61%,-10.5,-13.7,–
CC1CCCCN1CCNC(=O)CCc1nnc2n(Cc3ccc(F)cc3)c(=O)c3ccccc3n12 (centres undefined),4.47,0%,-9.89,0.568,–
Cc1cc(-c2cc3c(cn2)N(C)CCN(C)C3)ccn1,5.42,4.1% [at 114 µM],2.35,3.56,–
COc1ncccc1-c1nccn2c(C3CN(Cc4ccccc4O)C3)ncc12,2.23,2.06% [at 85.7 µM],7.78,3.8,–
CCN(CC)CCCNC(=O)CCc1nnc2n(Cc3ccc(Cl)cc3)c(=O)c3ccccc3n12,4.07,0%,-5.57,0,–
O=C(Nc1ccc2c(N3CCOCC3)ncnc2c1)c1cccc(Cl)c1,-10.9,-4.21%,-7.95,-22.8,–
COc1ccc(CCNC(=O)c2ccc(CN3C(=O)CCn4nccc43)cc2)cc1OC,-29.4,–,-12.4,-27,24.1 µM (active)
CC1CC(C)CN(S(=O)(=O)c2ccc3c(c2)oc(=O)n3CC(=O)Nc2ccc(F)cc2)C1 (centres undefined),4.26,0%,-4.58,-42.5,–
O=C(CCc1nnc2n(Cc3ccccc3Cl)c(=O)c3ccccc3n12)N1CCC(N2CCCCC2)CC1,0,0.582%,-1.92,0,–
COc1ccc(-c2cc3c(cn2)CN(CCc2ccccc2)CCN3)cc1OC,-0.529,3.81% [at 85.7 µM],-18.9,-48.8,–
c1ccc(CN2CCc3c(sc4ncnc(N5CCOCC5)c34)C2)cc1,-7.7,-10.8%,-44.8,-7.28,–
CCCCN1C(=O)c2cc(C(=O)Nc3cc(C)cc(C)c3)nn2CC1(C)C(=O)NC1CCCC1 (centres undefined),-1.58,0%,1.44,-4.22,–
CC(C)CCn1c(=O)c2ccccc2n2c(CCC(=O)N3CCN(c4cccc(Cl)c4)CC3)nnc12,1.55,1.8%,-55.2,-8.01,–
CC1=C[C@@H](CN(CC2CC2)CC2CC2)[C@H](C(C)C)C[C@H]1Cc1nc2ccncc2[nH]1,3.81,4.35% [at 85.7 µM],-1.17,3.65,–
COc1ccc(CCN2C(=O)c3cc4oc(C)cc4n3CC2(C)C(=O)NC2CCCCC2)cc1OC (centres undefined),-7.54,-4.8%,-78.3,-5.67,–
CCN(CC)CCNC(=O)CCc1nnc2n(Cc3ccccc3Cl)c(=O)c3ccccc3n12,-5.86,-1.02%,-14.7,2.62,–
CCCCCNC(=O)c1sc(=S)n2c1[nH]c(=O)c1ccc(C(=O)OC)cc12,-39.2,–,-59.4,-27,30.4 µM (active)
COc1ccc(CN2C(=O)c3cc4sccc4n3CC2(C)C(=O)NC2CCC(C)CC2)cc1OC (centres undefined),-5.8,0.162%,-79.1,-7.08,–
